# Where a name gives a salt, the structure may show the parent alone. ± gives the standard deviation of the averaged measurements. Whole data set: some 1,300 compounds, median “normalised cell viability” near 1, cut for the lowest 2% near 0.15. Many of the other results were omitted from the sample, so the lowest values are more common in it than they were.
# System: V-C8 + BRCA2 (BRCA2-proficient hamster cells)
# Assay: normalised cell viability (fraction of plate median); higher = more viable cells (less toxic)
# Conditions: 5 µM
# How it was run: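 Hamster V-C8 cells with and without restored BRCA2 were exposed in 96-well plates to library drugs at 5 μM for 3 days (screen 1) or 6 days (screen 2). Cell viability was scored by resazurin assay, then median-plate normalised, averaging triplicate wells.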
SMILES,normalised cell viability (treatment time: 3 days),normalised cell viability (treatment time: 6 days)
CC(=O)[C@@]12O[C@](C)(c3ccccc3)O[C@@H]1C[C@H]1[C@@H]3CCC4=CC(=O)CC[C@]4(C)[C@H]3CC[C@@]12C [Algestone acetophenide],0.968 ± 0.025,1.07 ± 0.1
"CC(C)NCC(O)c1ccc(O)c(O)c1 (single isomer, unassigned; (+)) [(+)-Isoproterenol (+)-bitartrate salt]",1 ± 0.048,1.05 ± 0.07
CC(C)(C(=O)O)c1ccc(C(O)CCCN2CCC(C(O)(c3ccccc3)c3ccccc3)CC2)cc1 (stereo not drawn) [Fexofenadine HCl],1.02 ± 0.051,1.04 ± 0.026
C[C@H]1c2cccc(O)c2C(=O)C2=C(O)[C@]3(O)C(=O)C(C(N)=O)=C(O)[C@@H](N(C)C)[C@@H]3[C@@H](O)[C@@H]21 [Doxycycline hydrochloride],0.947 ± 0.025,0.982 ± 0.033
Nc1ccc(S(=O)(=O)Nc2ncccn2)cc1 [Sulfadiazine],1.01 ± 0.068,1.024 ± 0.0048
"CC(C)NCC(O)c1cc(O)cc(O)c1 (stereo not drawn) [Metaproterenol sulfate, orciprenaline sulfate]",1.03 ± 0.023,1.04 ± 0.02
O=C1c2c(O)ccc(O)c2C(=O)c2c(NCCNCCO)ccc(NCCNCCO)c21 [Mitoxantrone dihydrochloride],0.123 ± 0.0098,0.124 ± 0.0098
Clc1ccc(COC(Cn2ccnc2)c2ccc(Cl)cc2Cl)cc1 (stereo not drawn) [Econazole nitrate],1 ± 0.025,1.04 ± 0.049
COC(=O)Nc1nc2cc(C(=O)c3ccccc3)ccc2[nH]1 [Mebendazole],0.163 ± 0.013,0.151 ± 0.0072
CC(C)(C)NCC(O)c1cc(O)cc(O)c1 (stereo not drawn) [Terbutaline hemisulfate],0.45 ± 0.037,0.5206 ± 0.0045
C[N+](C)(C)CCOC(N)=O [Carbachol],0.953 ± 0.043,1.01 ± 0.036
CN(C)C(=O)C(CCN1CCC(O)(c2ccc(Cl)cc2)CC1)(c1ccccc1)c1ccccc1 [Loperamide hydrochloride],0.687 ± 0.041,0.67 ± 0.057
O=C1Cc2cc(CCN3CCN(c4nsc5ccccc45)CC3)c(Cl)cc2N1 [Ziprasidone  Hydrochloride],0.206 ± 0.016,0.23 ± 0.013
CCN(CC)CCOCCOC(=O)C1(c2ccccc2)CCCC1 [Carbetapentane citrate],0.163 ± 0.0089,0.181 ± 0.0049
C=C1/C(=C\C=C2/CCC[C@]3(C)[C@@H]([C@H](C)CCCC(C)C)CC[C@@H]23)C[C@@H](O)C[C@@H]1O [Alfacalcidol],0.751 ± 0.062,0.719 ± 0.094
CC[C@H](C)C(=O)O[C@H]1CCC=C2C=C[C@H](C)[C@H](CC[C@@H]3C[C@@H](O)CC(=O)O3)[C@H]21 [Mevastatin],0.246 ± 0.0034,0.23 ± 0.011
Clc1ccc(CO/N=C(\Cn2ccnc2)c2ccc(Cl)cc2Cl)c(Cl)c1 [Oxiconazole Nitrate],1.07 ± 0.16,0.675 ± 0.12

SMILES,normalised cell viability (treatment time: 3 days),normalised cell viability (treatment time: 6 days)
CCC1NC(=O)c2cc(S(N)(=O)=O)c(Cl)cc2N1 (stereo not drawn) [Quinethazone],0.989 ± 0.058,0.989 ± 0.073
CCCCC(C)(O)C/C=C/[C@H]1[C@H](O)CC(=O)[C@@H]1CCCCCCC(=O)OC (mixture of isomers) [Misoprostol],0.976 ± 0.09,1.03 ± 0.024
CNC[C@H](O)[C@@H](O)[C@H](O)[C@H](O)CO [Meglumine],0.938 ± 0.094,0.983 ± 0.037
NC(N)=Nc1nc(CSCC/C(N)=N/S(N)(=O)=O)cs1 [Famotidine],1.16 ± 0.079,1.1 ± 0.096
CCCCCCCCCCCCCCCC[N+](C)(C)CCN(Cc1ccc(OC)cc1)c1ncccn1 [Thonzonium bromide],0.787 ± 0.094,0.74 ± 0.19
CCCOc1ccc2[nH]c(NC(=O)OC)nc2c1 [Oxibendazol],0.18 ± 0.0021,0.194 ± 0.0035
Nc1ccc(C(=O)O)c(O)c1 [4-aminosalicylic acid],0.944 ± 0.086,1.03 ± 0.043
"OCC(O)CN1CCN(c2ccccc2)CC1 (racemic) [Dropropizine (R,S)]",1.07 ± 0.041,0.9583 ± 0.0092
COC(=O)C1=C(C)NC(C)=C(C(=O)OC2CCCN(Cc3ccccc3)C2)C1c1cccc([N+](=O)[O-])c1 (stereo not drawn) [Benidipine hydrochloride],0.988 ± 0.065,0.97 ± 0.04
CC(=O)NC[C@H]1CN(c2ccc(N3CCOCC3)c(F)c2)C(=O)O1 [Linezolid],1.06 ± 0.11,1.04 ± 0.04
CC(=O)[C@H]1CC[C@H]2[C@@H]3CC=C4C[C@@H](O)CC[C@]4(C)[C@H]3CC[C@]12C [Pregnenolone],1 ± 0.067,1.07 ± 0.12
CNNCc1ccc(C(=O)NC(C)C)cc1 [Procarbazine hydrochloride],0.879 ± 0.049,0.956 ± 0.099
Nc1ccn([C@@H]2CS[C@H](CO)O2)c(=O)n1 [Lamivudine],0.335 ± 0.012,0.406 ± 0.023
Nc1c2c(nc3ccccc13)CCCC2 [Tacrine hydrochloride],0.905 ± 0.038,1.09 ± 0.014
CN(C/C=C/C#CC(C)(C)C)Cc1cccc2ccccc12 [Terbinafine],0.206 ± 0.0049,0.339 ± 0.031
NS(=O)(=O)c1cc2c(cc1C(F)(F)F)NC(Cc1ccccc1)NS2(=O)=O (stereo not drawn) [Bendroflumethiazide],0.992 ± 0.096,1.03 ± 0.032
CN1C(C(=O)Nc2ccccn2)=C(O)c2ccccc2S1(=O)=O [Piroxicam],1.02 ± 0.032,1.05 ± 0.015

# — the supplement of paper PMC6609913
